# Test results from ChEMBL document CHEMBL3988442, “University of Dundee, Small-Polar-MMV Screening Library” (2021).
# For some of these results: Entries with a potency or affinity are not part of this list.
# How the values were obtained:
# Set-up in all cases: scale not given: direction of the effect not stated beside the values
# [1] = molecular target: Protein translocase subunit SecA (Escherichia coli (strain K12)) (UniProt P10408); experiment: Assay to Identify E. coli SecA ATPase Inhibitors; format: functional; details: 30 µM
# Protein translocase subunit SecA (Escherichia coli (strain K12)), sequence (P10408 whole entry): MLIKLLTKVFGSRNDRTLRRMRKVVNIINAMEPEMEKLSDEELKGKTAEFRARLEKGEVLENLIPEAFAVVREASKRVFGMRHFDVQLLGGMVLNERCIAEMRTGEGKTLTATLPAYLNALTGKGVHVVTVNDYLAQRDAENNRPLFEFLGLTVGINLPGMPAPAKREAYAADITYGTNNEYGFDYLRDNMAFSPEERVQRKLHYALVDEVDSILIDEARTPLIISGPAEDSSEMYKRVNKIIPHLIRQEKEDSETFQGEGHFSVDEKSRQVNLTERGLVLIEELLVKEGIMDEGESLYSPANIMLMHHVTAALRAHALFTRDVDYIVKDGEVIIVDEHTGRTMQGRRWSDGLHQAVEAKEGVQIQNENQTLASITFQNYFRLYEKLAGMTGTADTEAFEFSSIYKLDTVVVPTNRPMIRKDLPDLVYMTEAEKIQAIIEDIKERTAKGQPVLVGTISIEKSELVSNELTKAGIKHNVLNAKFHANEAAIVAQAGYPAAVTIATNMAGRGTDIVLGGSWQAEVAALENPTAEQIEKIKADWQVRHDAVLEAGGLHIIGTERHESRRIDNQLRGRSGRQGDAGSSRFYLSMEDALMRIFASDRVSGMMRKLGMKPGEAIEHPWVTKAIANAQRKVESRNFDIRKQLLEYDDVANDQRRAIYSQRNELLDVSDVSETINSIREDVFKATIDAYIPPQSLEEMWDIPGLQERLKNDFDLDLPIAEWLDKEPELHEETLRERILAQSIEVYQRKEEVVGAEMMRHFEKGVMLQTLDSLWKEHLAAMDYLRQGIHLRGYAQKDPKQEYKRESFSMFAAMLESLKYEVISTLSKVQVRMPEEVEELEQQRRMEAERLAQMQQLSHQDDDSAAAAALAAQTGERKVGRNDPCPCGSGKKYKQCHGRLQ
# [2] = molecular target: T1, Ubiquitin-activating enzyme e1, putative (Leishmania donovani (strain BPK282A1)) (UniProt E9BSI1); experiment: Leishmania donovani Ubiquitin Activating Enzyme (LdE1); format: functional; details: 30 µM
# T1 sequence (whole entry): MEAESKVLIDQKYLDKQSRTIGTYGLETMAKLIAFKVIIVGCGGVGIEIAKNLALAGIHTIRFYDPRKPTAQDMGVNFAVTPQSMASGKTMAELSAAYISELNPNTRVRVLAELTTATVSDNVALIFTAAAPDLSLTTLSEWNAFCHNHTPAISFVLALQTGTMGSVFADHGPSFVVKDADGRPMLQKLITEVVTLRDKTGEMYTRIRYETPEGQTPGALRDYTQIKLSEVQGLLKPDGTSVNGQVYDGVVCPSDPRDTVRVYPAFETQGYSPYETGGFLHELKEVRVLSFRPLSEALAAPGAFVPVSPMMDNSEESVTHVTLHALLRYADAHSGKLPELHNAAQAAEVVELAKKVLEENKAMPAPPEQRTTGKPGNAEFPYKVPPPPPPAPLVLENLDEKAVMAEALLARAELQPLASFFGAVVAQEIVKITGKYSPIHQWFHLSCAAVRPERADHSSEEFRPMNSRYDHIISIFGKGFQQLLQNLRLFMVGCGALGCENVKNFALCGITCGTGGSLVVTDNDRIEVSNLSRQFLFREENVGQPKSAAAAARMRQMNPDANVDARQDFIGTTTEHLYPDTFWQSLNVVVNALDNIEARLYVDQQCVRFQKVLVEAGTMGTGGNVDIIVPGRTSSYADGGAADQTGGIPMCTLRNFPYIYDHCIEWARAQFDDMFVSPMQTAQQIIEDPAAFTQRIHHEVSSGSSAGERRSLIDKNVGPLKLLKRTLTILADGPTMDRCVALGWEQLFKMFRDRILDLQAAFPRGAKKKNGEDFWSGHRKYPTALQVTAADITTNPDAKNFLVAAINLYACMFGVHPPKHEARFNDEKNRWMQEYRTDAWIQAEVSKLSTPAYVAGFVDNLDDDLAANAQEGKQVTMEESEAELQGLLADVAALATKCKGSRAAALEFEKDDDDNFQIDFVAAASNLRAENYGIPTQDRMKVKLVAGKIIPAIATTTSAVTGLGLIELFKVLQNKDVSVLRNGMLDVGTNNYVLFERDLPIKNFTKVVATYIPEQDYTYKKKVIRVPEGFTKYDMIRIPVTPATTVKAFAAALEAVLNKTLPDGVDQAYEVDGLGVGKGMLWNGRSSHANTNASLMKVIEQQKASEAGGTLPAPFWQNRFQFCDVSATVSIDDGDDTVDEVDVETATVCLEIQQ
# [3] = molecular target: AMP-activated protein kinase, AMPK (Homo sapiens) (UniProt P54646+O43741+P54619+Q9UGJ0+Q9Y478+Q13131+Q9UGI9); experiment: AMP-dependent Kinase enzyme assay. An in vitro enzyme assay that detects ADP turnover that is directly proportional to AMPK activity. This uses naive AMPK that is activated during the assay with MK-8722; format: functional; details: 30 µM
# [4] = molecular target: Sialic acid-binding Ig-like lectin 9 (Homo sapiens) (UniProt Q9Y336); experiment: Hs-Siglec9 ALPHAscreen SOP 20170721; details: 10 µM
# Sialic acid-binding Ig-like lectin 9 (Homo sapiens), sequence (Q9Y336 whole entry): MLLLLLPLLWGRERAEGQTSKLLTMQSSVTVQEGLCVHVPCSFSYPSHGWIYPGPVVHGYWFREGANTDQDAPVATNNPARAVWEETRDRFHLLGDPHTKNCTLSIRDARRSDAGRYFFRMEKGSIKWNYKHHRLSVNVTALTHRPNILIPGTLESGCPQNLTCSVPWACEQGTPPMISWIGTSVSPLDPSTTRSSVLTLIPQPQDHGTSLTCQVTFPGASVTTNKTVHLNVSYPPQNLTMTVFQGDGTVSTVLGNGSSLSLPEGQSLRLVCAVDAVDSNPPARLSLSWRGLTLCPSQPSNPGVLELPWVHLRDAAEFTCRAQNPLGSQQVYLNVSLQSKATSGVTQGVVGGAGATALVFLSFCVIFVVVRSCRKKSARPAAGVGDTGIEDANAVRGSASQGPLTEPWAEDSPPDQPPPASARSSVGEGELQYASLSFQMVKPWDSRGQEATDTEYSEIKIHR
# [5] = test system: Trypanosoma cruzi; experiment: Trypanosoma cruzi phosphomannomutase and mannose-1-phosphate guanylyltransferase assay; format: functional; details: 10 µM
# [6] = molecular target: T2, Arginase-2, mitochondrial (Homo sapiens) (UniProt P78540); experiment: in vitro enzyme assay to detect the production of urea directly proportional to the activity of Arginase II; format: functional; details: 33.3 µM; note: in the data most compounds retested in dose-response had high values
# T2 sequence (whole entry): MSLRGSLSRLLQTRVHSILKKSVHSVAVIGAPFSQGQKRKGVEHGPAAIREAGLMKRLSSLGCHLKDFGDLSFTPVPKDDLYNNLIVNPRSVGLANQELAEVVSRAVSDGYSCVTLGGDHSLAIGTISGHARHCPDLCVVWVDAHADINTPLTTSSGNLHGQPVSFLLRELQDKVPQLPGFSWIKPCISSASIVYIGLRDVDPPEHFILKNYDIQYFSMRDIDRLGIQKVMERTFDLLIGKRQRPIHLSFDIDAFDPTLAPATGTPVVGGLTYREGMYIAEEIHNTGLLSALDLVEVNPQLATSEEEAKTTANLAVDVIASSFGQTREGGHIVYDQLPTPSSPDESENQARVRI
# [7] = molecular target: T3, Proteasome subunit beta (Trypanosoma cruzi) (UniProt O96673); experiment: Trypanosoma cruzi proteasome chymotrypsin-like activity (TcProtChymo) assay.; note: in the data most compounds retested in dose-response had high values; format: functional; details: 9.37 µM
# T3 sequence (whole entry): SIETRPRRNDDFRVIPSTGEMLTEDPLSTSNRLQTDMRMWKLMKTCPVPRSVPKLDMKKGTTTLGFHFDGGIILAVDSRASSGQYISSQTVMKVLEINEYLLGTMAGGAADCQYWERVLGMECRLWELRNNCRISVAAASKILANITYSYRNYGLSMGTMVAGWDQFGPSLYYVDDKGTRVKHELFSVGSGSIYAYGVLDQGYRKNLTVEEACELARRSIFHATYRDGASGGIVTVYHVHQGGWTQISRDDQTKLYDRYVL
# [8] = species on record: Homo sapiens; experiment: To identify inhibition of the IFN signalling (Jak-Stat) pathway via expression of an eGFP reporter gene under the control of an IFN-stimulated response element (ISRE) containing MxA promoter.; format: functional; details: 30 µM
# [9] = molecular target: T4, Tyrosyl-tRNA synthetase, putative (Trypanosoma cruzi (strain CL Brener)) (UniProt Q4DSP6); experiment: Trypanosoma cruzi tyrosyl tRNA synthetase (TcYRS) _High Tyrosine SOP; format: functional; details: 30 µM; note: in the data most compounds retested in dose-response had high values
# T4 sequence (whole entry): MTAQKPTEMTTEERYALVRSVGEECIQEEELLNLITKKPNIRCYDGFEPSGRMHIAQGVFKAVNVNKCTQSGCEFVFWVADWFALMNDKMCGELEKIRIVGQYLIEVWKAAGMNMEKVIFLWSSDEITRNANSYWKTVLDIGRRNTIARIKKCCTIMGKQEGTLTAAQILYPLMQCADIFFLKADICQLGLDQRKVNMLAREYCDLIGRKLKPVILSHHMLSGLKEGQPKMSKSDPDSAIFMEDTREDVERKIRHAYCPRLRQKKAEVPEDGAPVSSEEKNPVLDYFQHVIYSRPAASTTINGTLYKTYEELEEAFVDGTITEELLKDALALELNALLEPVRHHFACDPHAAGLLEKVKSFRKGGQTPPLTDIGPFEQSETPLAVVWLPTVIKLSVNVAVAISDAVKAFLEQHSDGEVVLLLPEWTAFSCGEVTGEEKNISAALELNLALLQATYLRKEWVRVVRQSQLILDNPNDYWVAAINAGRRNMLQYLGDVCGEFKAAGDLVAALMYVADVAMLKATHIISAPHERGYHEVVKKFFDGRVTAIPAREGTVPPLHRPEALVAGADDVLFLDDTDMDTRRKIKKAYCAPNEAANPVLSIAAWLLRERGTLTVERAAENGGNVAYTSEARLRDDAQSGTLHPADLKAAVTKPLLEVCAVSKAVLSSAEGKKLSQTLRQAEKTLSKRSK
# [10] = molecular target: T4, Tyrosyl-tRNA synthetase, putative (Trypanosoma cruzi (strain CL Brener)); experiment: Trypanosoma cruzi tyrosyl tRNA synthetase (TcYRS) SOP; format: functional; details: 30 µM
# [11] = molecular target: Chromo domain-containing protein 1 (Saccharomyces cerevisiae (strain ATCC 204508 / S288c) (Baker's yeast)) (UniProt P32657); experiment: ScCHD-1 Enzyme Inhibition Assay; format: functional; details: 30 µM; note: in the data most compounds retested in dose-response had high values
# Chromo domain-containing protein 1 (Saccharomyces cerevisiae (strain ATCC 204508 / S288c) (Baker's yeast)), sequence (P32657 whole entry, the tested form may be a part): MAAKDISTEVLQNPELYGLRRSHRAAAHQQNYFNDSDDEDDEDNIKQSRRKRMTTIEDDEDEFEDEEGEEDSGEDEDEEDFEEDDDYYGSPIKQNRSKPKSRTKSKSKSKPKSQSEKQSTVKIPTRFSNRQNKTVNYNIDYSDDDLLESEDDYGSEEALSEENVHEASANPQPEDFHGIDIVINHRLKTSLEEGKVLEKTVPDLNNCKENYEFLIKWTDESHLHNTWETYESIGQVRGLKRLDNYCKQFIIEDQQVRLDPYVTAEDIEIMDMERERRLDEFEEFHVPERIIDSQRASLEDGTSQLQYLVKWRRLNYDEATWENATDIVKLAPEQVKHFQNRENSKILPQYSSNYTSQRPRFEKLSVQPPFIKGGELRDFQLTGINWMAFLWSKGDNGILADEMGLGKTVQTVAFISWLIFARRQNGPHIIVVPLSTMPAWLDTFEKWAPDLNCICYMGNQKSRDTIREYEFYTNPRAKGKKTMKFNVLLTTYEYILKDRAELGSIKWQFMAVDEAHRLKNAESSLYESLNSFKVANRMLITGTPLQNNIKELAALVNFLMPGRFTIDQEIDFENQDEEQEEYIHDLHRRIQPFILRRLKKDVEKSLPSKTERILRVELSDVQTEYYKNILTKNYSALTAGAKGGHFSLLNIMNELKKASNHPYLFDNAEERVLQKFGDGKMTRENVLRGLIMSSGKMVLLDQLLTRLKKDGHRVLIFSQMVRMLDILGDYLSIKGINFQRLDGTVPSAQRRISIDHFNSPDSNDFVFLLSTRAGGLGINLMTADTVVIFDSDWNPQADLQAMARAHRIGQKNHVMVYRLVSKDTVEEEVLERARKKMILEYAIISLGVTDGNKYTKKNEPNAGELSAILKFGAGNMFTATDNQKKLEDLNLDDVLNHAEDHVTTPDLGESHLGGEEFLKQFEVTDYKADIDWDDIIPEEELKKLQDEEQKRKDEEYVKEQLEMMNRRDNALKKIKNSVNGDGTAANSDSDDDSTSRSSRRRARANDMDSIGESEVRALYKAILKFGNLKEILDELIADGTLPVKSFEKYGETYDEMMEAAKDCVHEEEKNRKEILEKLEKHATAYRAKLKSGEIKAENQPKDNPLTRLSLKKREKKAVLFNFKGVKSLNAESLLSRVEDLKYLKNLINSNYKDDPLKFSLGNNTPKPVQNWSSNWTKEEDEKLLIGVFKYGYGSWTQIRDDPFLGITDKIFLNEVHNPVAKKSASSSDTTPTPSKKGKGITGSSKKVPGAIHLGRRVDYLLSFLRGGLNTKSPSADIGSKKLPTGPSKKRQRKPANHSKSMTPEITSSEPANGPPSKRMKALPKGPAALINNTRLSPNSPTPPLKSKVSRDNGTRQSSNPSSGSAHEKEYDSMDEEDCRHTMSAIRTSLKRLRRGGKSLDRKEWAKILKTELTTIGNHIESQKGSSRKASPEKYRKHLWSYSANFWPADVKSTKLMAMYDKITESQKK
Compound,Percent Effect [1],Percent Effect [2],Percent Effect [3],Percent Effect [4],Percent Effect [5],Percent Effect [6],Percent Effect [7],Percent Effect [8],Percent Effect [9],Percent Effect [10],Percent Effect [11]
c1ccc2sc(CN3CCOC(Cn4cncn4)C3)nc2c1 (stereo not given),-1.57%,-8.11%,-9.39%,-1.81%,-6.51%,0.401%,-4.68%,42.5%,1.48%,-6.17%,4.42%
c1cc2n(n1)CC(CNCc1ccc(OCC3CC3)nc1)CN2 (stereo not given),-1.23%,20.8%,11.1%,4.04%,7.68%,0.356%,3.04%,-0.525%,13.6%,24.4%,-9.69%
Cn1cc(CN2CCn3c(CNC(=O)c4cccn4C)cnc3C2)cn1,1.54%,10.7%,-1.53%,26.8%,-0.193%,-52.1%,14%,0.903%,7.29%,22.5%,-7.88%
Cc1cc(-c2nnc(SCC(=O)O)n2C(C)c2ccccc2)nn1C (stereo not given),-4.08%,12.5%,-0.551%,18.6%,6.32%,1.77%,14.9%,7.01%,9.47%,12.8%,-1.69%
O=C(NCCC1=CCCCC1)NCc1nnc2n1CCC2,-2.33%,15.8%,1.86%,-11.8%,-5.88%,7.91%,6.18%,7.88%,7.39%,16.1%,-8.65%
O=C(NCC(O)c1cccc(F)c1)c1cccnc1O (stereo not given),-5.99%,16.4%,-2.16%,7.14%,9.52%,-4.79%,5.05%,7.58%,7.29%,13.6%,-7.57%
Cc1ccccc1NS(=O)(=O)c1cc2c(c(C(=O)O)c1)OCCO2,-8.46%,7.89%,0.578%,-1.17%,-7.19%,-6.47%,5.67%,2.34%,2.46%,1.24%,3.8%
Cc1nc(C2CCCN(C(=O)Cn3ccccc3=O)C2)no1 (stereo not given),-0.276%,0%,3.05%,1.79%,-0.564%,4.6%,-4.84%,8.71%,2.45%,4.88%,3.7%
CC(C)N1CCCC(CCCc2ccccn2)(C(=O)O)C1 (stereo not given),-3.09%,6.76%,15.5%,0.499%,-1.98%,-0.696%,12.3%,-2.07%,10.8%,14.3%,4.56%
CC(C)c1nnc2ccc(N3CCC(C(=O)Nc4nccs4)CC3)nn12,-2.74%,9.33%,5.47%,1.19%,3.54%,-0.528%,12.6%,82.9%,13.8%,23.1%,-2.21%
CCN(CCC(F)(F)F)C(=O)Nc1cccc(N2CCOCC2)c1,-2.27%,5.41%,-8.53%,14.9%,2.12%,-2.38%,5.52%,16.4%,2.65%,7.32%,-3.36%
Cn1ccc(C(=O)N2CCCC(Cc3cccc4ncccc34)C2)n1 (stereo not given),-7.55%,14.9%,-6.32%,5%,4.74%,-4.41%,7.33%,49.9%,3.23%,-6.49%,-12%
c1csc(CN2CCn3c(Cn4cncn4)cnc3C2)n1,-3.71%,2.67%,12.1%,4.38%,-0.984%,4.43%,6.08%,-18.1%,2.13%,1.28%,-1.62%
Cc1cnn(CCNCC(O)COc2ccc(C#N)cc2)c1 (stereo not given),-4.77%,15.2%,-8.43%,8.11%,1.42%,2.28%,8.44%,-3.4%,5.42%,13.9%,-5.58%
Cc1cc(C[C@@H]2CCC[C@H]2NCc2ccccc2C(F)(F)F)on1,-4.94%,1.35%,8.14%,-0.325%,0%,2.55%,6.4%,13.5%,2.15%,9.09%,-10.5%
CCCS(=O)(=O)c1ncc(CN2CCC(CO)CC2)n1CC1CCCO1 (stereo not given),0.687%,-6.94%,-2.25%,-1.43%,-5.34%,0.442%,4.74%,-4.14%,0%,-7.69%,5.71%
Cc1csc(N2CCN(CC(=O)Nc3nncs3)CC2C)n1 (stereo not given),-3.67%,0%,-9.26%,8.6%,-0.836%,-3.88%,5.92%,9.1%,3.96%,-1.22%,10.3%
Cc1nnc2n1CCN(Cc1csc(Cc3ccccc3)n1)C2,-5.45%,5.41%,-7.1%,3.42%,3.25%,4.62%,3.41%,8.73%,8.91%,15.8%,-1.48%
Cc1cccc(COC[C@H]2CC[C@H]3[C@H](CCN3C(=O)CC3CC3)O2)n1,-5.92%,10.7%,7.31%,-1.34%,-1.57%,5.36%,6.96%,15.9%,7.45%,19.2%,-5.1%
CSc1cc2c(cc1NC(=O)NCC(C)(C)C(N)=O)OCCO2,-3.46%,0%,0.42%,-2.41%,-3.91%,-28.8%,12.8%,-6.09%,-27.7%,6.1%,0.589%
